High-throughput results (PubChem)
Dicer processing: inhibitors of Dicer pre-microRNA processing, primary screen, biochemical, cat-ELCCA, chemiluminescence; actives 6% (n = 47,000); cat-ELCCA pre-miR-21 Dicer processing; stronger effect = higher value; AID 1347074, 2019; z-score at 25 µM; in the data active = z-score above about 3, passing the limit was not always enough;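 note: plate controls were vehicle for no effect and no enzyme for full effect; higher signal means more uncleaved substrate so more Dicer inhibition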
Active calls of the source: *. The entries come from a sample that favours hits as a whole.

SMILES | Dicer processing
Cc1cc2oc(=O)cc(O)c2cc1C | 0.66
Cc1ccc(NC(=O)/C=C/C(=O)Nc2ccc(C)c(Cl)c2)cc1Cl | 0.84
COC(=O)Nc1c(-c2ccccc2)nc2ccccn12 | -0.09
Clc1nc(NCCN2CCOCC2)nc(NC2CCCCC2)n1 | 1.7
CN1CC(=O)N/C1=N\C(=O)Nc1cccc(Cl)c1 | -1.5
O=C(Cn1cnc([N+](=O)[O-])n1)Nc1ccc(Cl)cc1 | 4.3*
O=C(NCCCn1ccnc1)c1nn2c(C(F)(F)F)cc(-c3ccccc3)nc2c1Br | -0.55
COc1ccc(C2SCCN2S(=O)(=O)c2cccc(C)c2)cc1OC (centres undefined) | 0.87
O=c1[nH]c(-c2ccc(Cl)cc2)nc2c1CSC2 | 0.12
Nc1c(-c2ccc(Cl)cc2)cnc2c(-c3ccccc3)cnn12 | 3.1*
CC1(C)Cc2c(sc3ncn4nc(-c5ccccc5)nc4c23)C(C)(C)N1 | 0.77
Cc1nc(NCc2ccc3c(c2)OCO3)nc2c1C(=O)c1ccccc1-2 | -1.1
COc1cc(C)nc(SCC(N)=O)n1 | -0.74
Cc1ccc(S(=O)(=O)Nc2ccc(-c3cn4cccc(C)c4n3)cc2)cc1C | 8.6*
O=C(Nc1sc2c(c1C(=O)O)CCCC2)c1ccco1 | 0.04
COc1cccc(=O)c2c(C)n(CC(=O)c3ccccc3)c(C)c12 | 3.2*
O=C(Cn1nc(-c2ccc(F)cc2)c2ccccc2c1=O)c1ccc(F)cc1 | 0.18
O=C1CSC(=S)N1CCc1ccccc1 | -0.6
Nc1cc(Cl)ccc1C(=O)N1CCSCC1 | -0.56
Cc1ccc(NNC(=O)CCc2ccccc2)cc1Cl | -0.78
FC(F)(F)c1cc(-c2ccc3c(c2)OCO3)n[nH]1 | -0.7
CCOC(=O)c1nnn2c1nc(N/N=C/c1ccc(Cl)cc1)c1ccccc12 | 1.5
Cc1ccc(Cn2c(OCCN(C)C)nc3c2c(=O)n(C)c(=O)n3C)cc1 | -0.65
Cc1ccc(C2CC(C(F)(F)F)n3ncc(C(=O)Nc4ccc5c(c4)OCO5)c3N2)cc1 (centres undefined) | 0
COc1cc(C(=O)NNS(=O)(=O)c2ccccc2C)c(-n2c(C)ccc2C)cc1OC | -0.67
SMILES | Dicer processing
c1ccc(-c2nc3nc4ccccc4n3[nH]2)cc1 | -0.68
Cc1cc(S(=O)(=O)NN)c(Cl)cc1Cl | -0.2
CSc1ccncc1C(=O)Nc1ccc(F)cc1F | -0.3
c1ccc(-n2cc(-c3noc4ccccc34)cn2)cc1 | 1.6
O=C(CCCN1C(=O)c2cccc3cccc(c23)C1=O)N1CCOCC1 | 0.41
COC(=O)c1ccc2cc(C(=O)O)ccc2c1 | 5.4*
CCc1ccc(Oc2nc3c(c(=O)n(C)c(=O)n3C)n2Cc2ccccc2Cl)cc1 | 1.7
O=C(Nc1ccc(Cl)cc1)c1nn2c(c1Cl)NC(c1ccco1)CC2C(F)(F)F (centres undefined) | 3.8*
COC(=O)C1=C(C)O/C(=C2/C=CC=CN2)C(C)=C1 | 3.1*
CC(C)(C)OC(=O)/C(C#N)=C/c1ccc(C(F)(F)F)cc1 | 15
Cc1cc(C(C)(C)C)cc(S(=O)(=O)Nc2ccc(O)c(Sc3ncn[nH]3)c2)c1C | 8.2
O=[N+]([O-])c1ccsc1Sc1ccc(Cl)cc1 | -1.3
CC1=CC(C)C2COC(c3ccccc3O)C1C2C (centres undefined) | 1.2
Cc1ccc(C(=O)OCCSc2ccc(C(F)(F)F)cn2)cc1 | 0.16
COc1nc(-c2ccc(C)cc2)ccc1-c1noc(-c2cccnc2)n1 | 3.5*
COC(=O)C1=C(C)N=c2s/c(=C/c3ccc(Cl)cc3)c(=O)n2C1c1ccc(OC)cc1 (centres undefined) | 4.6*
COC(=O)Cn1c(=O)oc2ccc(C)cc21 | 3.7*
COc1ccc(C(C)=O)cc1CS(=O)(=O)Cc1cc(C(C)=O)ccc1OC | 1.1
COc1ccccc1C1CC(=O)C2=C(C1)NC(C)=C(C(=O)OCC1CCCO1)C2c1ccc(F)cc1 (centres undefined) | 0.4
COc1ccc(CN2C(=O)c3oc4ccc(F)cc4c(=O)c3C2c2ccc(O)c(OC)c2)cc1 (centres undefined) | -0.54
CCCCN1C(=O)C(O)(CC(=O)c2ccc(-n3cccc3)cc2)c2cc(Br)ccc21 (centres undefined) | 2.4
O=C(O)c1cccc(-c2cccc(C(=O)O)c2)c1 | 6.2*
O=C(Cn1nc(C(F)(F)F)c2c1CCCC2)N1CCCc2ccccc21 | 0.09
COc1ccc(CNCc2ccc3c(c2)OCO3)cc1 | 0.97
COc1ccc(C2NC(=O)NC2=O)cc1 (centres undefined) | 1.1
CCOc1ccc(N2C(=O)C3C(C(=O)OC)=NN(C(C)=O)C3C2=O)cc1 (centres undefined) | 2.5
CC(=O)n1nc(-c2cccnc2)nc1N | 5.5*
Clc1cccc(SCc2cccc3ccccc23)c1Cl | -0.02
CC(=O)c1sc(-c2ccccc2)cc1NC(=O)CN1CCN(C(=O)c2ccc(C)cc2)CC1 | -0.18
